Usually inhibition stands for the relative decrease from the control value, in per cent.

The campaign covered roughly 360,000 compounds. About 2,400 (0.67%) were called active. Many of the other results were omitted from the sample, so actives are more common in it than they were. A number with no mark means an inactive call.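 The calls were made as follows: active = inhibition above about 55% (limit read from the data); inconclusive = no clear call, values can overlap the other calls; inactive = the rest.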

This test can be described thus: LAMP-1 surface exposure blockers, TALL-104 cells – cell-based, flow cytometry, MLPCN library, primary screen (AID 651702). The settings on record: TALL-104 LAMP-1 surface exposure, at 10 µM, active compounds read high. In general terms: Flow cytometry measures light scatter and fluorescence of single cells or particles in a stream.
For `CC(=O)OC1C2(CC3N4C(=O)C5(CO)SSC4(CC31O)C(=O)N5C)OC(C)C(C)(C)C2=O` (stereo not given), the inhibition was 74.7% (active).

On to `COc1ccccc1CN1CCN(C(=O)Cc2ccccc2)CC1`, for which the inhibition was 24.2%.

Regarding `O=C1NC(=O)N(Cc2ccco2)C(=O)/C1=C\c1ccc(-c2ccc(F)cc2)o1`, the inhibition is 76.4% (active).

Turning to `O=C(CCNS(=O)(=O)c1ccccc1)Nc1ccc(Cl)cc1C(=O)c1ccccc1`, the inhibition is -5.4%.

Turning to `CNCC[C@H](Oc1ccc(C(F)(F)F)cc1)c1ccccc1`, the inhibition is 10%.

Take `COc1ccc(Br)cc1CNCCc1cccc(Cl)c1`: the inhibition was 75.9% (active).

On to `COC(=O)C1=C(c2ccc(Cl)c(C(F)(F)F)c2)C[C@@H]2CC[C@H]1N2C(=O)NC(C)C`, for which the inhibition is -10.7%.

Take `COCc1cc(OC(=O)N(C)C)nc(-c2ccc(C)c(Cl)c2)n1`: the inhibition was -8.4%.

For `COc1ccc(CNCCc2ccc3c(c2)OCO3)c(OC)c1OC`, the inhibition is 5.7%.

With `Cc1ccc(CN2CCCC(C(=O)c3ccc4c(c3)OCO4)C2)cc1C` (stereo not given), the inhibition is -2.3%.

As for `CCOP(=S)(OCC)C(O)CCCCCn1c(=O)c(F)cn(C2CCCO2)c1=O` (stereo not given), the inhibition is 1.5%.

In the case of `CCOC(=O)[C@]12Cc3cc(OC)ccc3[C@H]1N(C(C)C)C(=O)c1ccccc12`, the inhibition was 3.3%.

For the compound `O=c1[nH]c(CN2CC=C(c3ccccc3)CC2)nc2scc(-c3cccs3)c12`, the inhibition is -1.3%.

For the compound `OC1/C(=C/c2ccc(C(F)(F)F)cc2)N2CCC1CC2` (stereo not given), the inhibition is -6.5%.

For `CCOc1ccc(-c2cc(C)[n+](CCN(CC)CC)c(-c3ccc(OCC)cc3)c2)cc1`, the inhibition is 77.5% (active).

Consider `O=C1NC(=O)N(CCc2ccc(F)cc2)C(=O)/C1=C/C=C/c1ccccc1`, for which the inhibition is 57.4% (active).

Consider `Cc1cccc(OP(=O)(Oc2cccc(C)c2)OC(c2ccccc2)C(F)(F)F)c1` (stereo not given), for which the inhibition was 0.4%.

On to `CCOC(=O)[C@]12Cc3ccccc3[C@H]1N(C1CCCCC1)C(=O)c1cc(OC)ccc12`, for which the inhibition is 57.3% (active).

Take `CCCCCCCCCCCCn1ccc(=N)cc1`: the inhibition is 27.1%.

As for `CN1CCC[C@@H]1CCO[C@](C)(c1ccccc1)c1ccc(Cl)cc1`, the inhibition was 3.8%.

Consider `O=[N+]([O-])c1ccc(C2C3C(c4ccccc4)=NC4(CCCCC4)N32)cc1` (stereo not given), for which the inhibition is 0.6%.

`Cc1cccc(NC(=O)N2CC3CC(C2)c2cccc(=O)n2C3)c1` (stereo not given): the inhibition is -2.7%.

In the case of `COc1ccc(CNCCc2c[nH]c3ccccc23)cc1OC`, the inhibition is 21.9%.

As for `O=C(Nc1cccc2ccccc12)N1CCC2(CC1)OCCO2`, the inhibition is -7.6%.

For the compound `Cc1cc(N2C(=O)C3CCCN3C2c2ccc(Cl)c(Cl)c2)no1` (stereo not given), the inhibition is 1.1%.

`CCOC(=O)C1CN(C)CCC1=O` (stereo not given): the inhibition is -3.9%.

In the case of `COc1cc(-n2c(=S)[nH]c3ccc(C)cc3c2=O)c(Cl)cc1Cl`, the inhibition is 1.2%.

Regarding `O=C(CCCn1c(=O)[nH]c2cc(Cl)ccc2c1=O)N1CCC2(CC1)OCCO2`, the inhibition was 2%.

Consider `CN1CCC(OC(=O)c2cccc(F)c2)CC1`, for which the inhibition is -4.7%.

As to `COc1ccc(-n2c(O)c(C(C)=Nc3ccc4c(c3)CCC4)c(=O)[nH]c2=O)cc1`, the inhibition was -0.2%.

For the origin of these results see PubChem BioAssay AID651702 (NMMLSC, 2012).
